# From PubChem BioAssay AID493169 (National Center for Advancing Translational Sciences (NCATS), 2011)
# Records with an inconclusive call do not appear. A call without a number means that no potency is given here. Active and inactive are the calls of the source. The call rests on the fitted dose curve; in most records, active means well fitted inhibition curve with a large enough effect; inconclusive means small, poorly fitted or top-dose-only effect; inactive means flat fitted curve, though single readings scatter.
# Assay: CHOP2 Reporter Counterscreen Assay for Inhibitors of Ubiquitin-specific Protease USP2a;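 further: activated enterokinase alone at 50 pM in a cell-free format rather than USP2a or CHOP2; nearly all actives have a fitted effect of over 55% in size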
# Conditions: purified enterokinase, fluorogenic substrate, 485/531 nm; series mostly up to 38.3 µM
# In short: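 Cell-free counterscreen with pre-activated enterokinase alone (50 pM final) in 20mM Tris-HCl pH 8.0, 2mM CaCl2, 2mM beta-mercaptoethanol, 0.05% CHAPS; compound preincubation 30 min RT, reporter substrate 25nM final, fluorescence read after 10 min (Ex 485/Em 531).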
# Potency means the concentration at half of the fitted maximal effect.
row,Compound,Potency
1,CCCCCCCCCCOC(=O)Cn1c(COc2ccc(Cl)cc2)[n+](C)c2ccccc21,8.91 µM (active)
2,COc1ccc(S(=O)(=O)N2CCCCC2)cc1NC(=O)Cc1c[nH]c2ccccc12,inactive
3,CC(=O)Nc1ccc(NC(=O)C2CCCN(S(=O)(=O)c3ccc(Cl)cc3)C2)cc1 (stereo unspecified),inactive
4,CCCCn1c(SCC(=O)N2CCC(C)CC2)nc2cc(S(N)(=O)=O)ccc21,inactive
5,Nc1cc(N)nc(SCC(=O)N2CCCCC2)n1,inactive
6,COc1ccc(/C=C2/SC(=S)N(c3ccc(S(=O)(=O)Nc4nccs4)cc3)C2=O)cc1,11.2 µM (active)
7,CN(C)S(=O)(=O)c1ccc(C(=O)NCCN=C2NS(=O)(=O)c3ccccc32)cc1,inactive
8,O=C(Cn1cnc2sc(-c3ccccc3)cc2c1=O)NCc1ccco1,10 µM (active)
9,COc1cc(/C=C/c2cc[n+](C)cc2)ccc1OCC(=O)Nc1ccc(Cl)c(Cl)c1,11.2 µM (active)
10,CCOC(=O)Nc1nnc(CCc2ccccc2)s1,inactive
11,CCC(C)NC(=O)C1CN(S(=O)(=O)c2ccccc2)CCN1S(=O)(=O)c1ccccc1 (stereo unspecified),inactive
12,Nn1c(Nc2ccccc2)nc2ccccc2c1=O,inactive
13,COCCCNC(=O)C1CCN(c2nc(C)cc(C)n2)CC1,inactive
14,COC(=O)C1Sc2[nH]c(=O)sc2C(c2ccc(Cl)cc2)C1C(=O)OC (stereo unspecified),inactive
15,O=C(CSCc1cnn(-c2ccccc2)c1-n1cccc1)NCC1CCCO1 (stereo unspecified),inactive
16,COc1ccc2[nH]c(=O)c(CN(C3CCCCC3)C(c3nnnn3Cc3ccco3)C(C)C)cc2c1 (stereo unspecified),10 µM (active)
